# Source: PubChem BioAssay
# Where “and” joins values, the source holds several entries; their conditions need not be identical. Equal values may be shown once. Calls of active or inactive are those of the source. Unless noted, how the calls were made is not given here.
# Assays:
# [1] = kinase inhibitors against Plasmodium liver-stage infection, cell-based, known kinase inhibitor set, luminescence, hepatoma host viability (AID 624392); conditions: Plasmodium liver stage in hepatoma cells, luciferase luminescence, concentration not given here; liver cell % of control: measured here: host liver cell viability; parasite % of control: stronger effect = lower value;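 further: infected cells incubated roughly two days before readout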
# [2] = system: Hepatitis C virus NS3 helicase; experiment: HCV NS3 helicase inhibitors, primary screen, biochemical, fluorescence polarization, LOPAC1280 library (AID 687035; in the data active means inhibition above about 37%); conditions: Purified HCV NS3 helicase, Cy5-dT15 ssDNA binding fluorescence polarization; stronger effect = higher value; concentration not given here
# [3] = Cy5 fluorescence quenching or enhancement artefacts, artefact control for HCV NS3 helicase inhibitor project, biochemical, LOPAC1280 (AID 687037); conditions: Cy5-DNA-NS3h complex fluorescence interference counterscreen
# [4] = phospholipid biosynthesis inhibitors in animal cells, primary screen, cell-based, LOPAC library, screen 4 (AID 1347384); conditions: phospholipid biosynthesis inhibition screen, at 10 µM
# [5] = viability rescue of complex I mutant cybrids, primary screen, cell-based, galactose medium, ATP luminescence (AID 1645843;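 active means z-score of at least 1.8 in each of two replicates, scored against plate mean and spread of sample wells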;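 further: positive z means more ATP and so rescue of galactose-driven cybrid death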); conditions: complex I mutant cybrid cells, 72 h, stronger effect = higher value
# [6] = liver-stage malaria parasite growth inhibition, primary screen, cell-based, HepG2, luciferase luminescence, HepG2 viability (AID 624349; in the data active means parasite load remaining mostly below about 12%, no sharp cut-off; inactive means mostly above about 10%;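 further: 100% = mean of DMSO negative control wells on the same plate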); conditions: P. berghei liver stage in HepG2, luciferase luminescence, concentration not given here; parasite load remaining: stronger effect = lower value; viability: measured here: HepG2 viability without parasites
# [7] = molecular target: NAD(+) hydrolase SARM1 (Homo sapiens) (UniProt Q6SZW1); experiment: SARM1 TIR NADase inhibitors, cell lysate, NAD-Glo luminescence (AID 1508614;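 active means compound whose remaining NAD level is above about 45 nM, limit read from the data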); conditions: SAM-TIR HEK293T lysate NADase, at 1 µM, stronger effect = higher value
# [8] = molecular target: Mitogen-activated protein kinase 7 (Homo sapiens) (UniProt Q13164); experiment: ERK5 transactivation activators in reporter cells, primary screen, cell-based, HTS (AID 1508626;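 active means luciferase signal above three times the same-plate solvent-only control wells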;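 further: luciferase driven by Gal4-ERK5 fusion binding five Gal4 sites before minimal TATA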); conditions: HeLa Gal4-ERK5 transactivation, 18 h, at 5 µM, stronger effect = higher value
# [9] = circadian clock period modulators, cell-based, LOPAC library, luminescence reporter (AID 2774); conditions: circadian reporter cells, at 7 µM, actives lie on both sides;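 further: values are relative to mean of DMSO wells on each plate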
# [10] = LFS_MB_1R medulloblastoma cell growth inhibition, synergistic combos for chromothripsis tumors, cisplatin or BGB combos (AID 1671452; in the data active means inhibition above about 80%;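 further: cells exposed for 96 hours before readout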); conditions: LFS_MB_1R medulloblastoma cells, stronger effect = higher value
# [11] = CRL2098 osteosarcoma cell growth inhibition, synergistic combos for chromothripsis tumors, BGB or cisplatin IC20 combos (AID 1671454; in the data active means inhibition above about 80%;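 further: cells exposed for 96 h before readout; 0% = vehicle DMSO and 100% = killing by high DMSO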); conditions: CRL2098 osteosarcoma cells, drug combinations, stronger effect = higher value
# [12] = HD-MB03 medulloblastoma cell growth inhibition, synergistic combos for chromothripsis tumors, BGB or cisplatin IC20 combos (AID 1671455; in the data active means inhibition above about 83%;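 further: 0% = vehicle DMSO and 100% = high DMSO as cytotoxic control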); conditions: HD-MB03 medulloblastoma cells, stronger effect = higher value
# [13] = UWB1.289 ovarian carcinoma cell growth inhibition, synergistic combos for chromothripsis tumors, BGB or cisplatin combos (AID 1671456; in the data active means inhibition above about 80%;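 further: cells exposed to compound for four days; 0% = vehicle DMSO and 100% = killing by high DMSO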); conditions: UWB1.289 ovarian carcinoma cells, stronger effect = higher value
# [14] = LFS_MB_2R medulloblastoma cell growth inhibition, synergistic combos for chromothripsis tumors, cisplatin combos (AID 1671457; in the data active means inhibition above about 80%;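 further: cells exposed to compound for four days before readout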); conditions: LFS_MB_2R medulloblastoma cells, stronger effect = higher value
# [15] = UWB1.289_BRCA1 ovarian cancer growth, cell-based, BGB or cisplatin combinations (AID 1671459; in the data active means inhibition above about 80%); conditions: UWB1.289 BRCA1 ovarian carcinoma, drug combinations, stronger effect = higher value
# [16] = human astrocyte viability loss, single and combined drugs, cytotoxicity control for chromothriptic childhood tumor combination screen, cell-based, BGB or cisplatin IC20 combos (AID 1671460; in the data active means inhibition above about 80%;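 further: cells exposed to compounds for 96 hours before viability readout; 0% = vehicle and 100% = killing control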); conditions: Human astrocytes, drug combinations, stronger effect = higher value
# [17] = measured here: combination with BGB IC40, at 0.05 µM
# [18] = measured here: combination with cisplatin, at 0.5 µM
# [19] = measured here: combination with cisplatin, at 5 µM
# [20] = measured here: combination with BGB at IC20, at 0.5 µM
# [21] = measured here: combination with cisplatin at IC20, at 0.5 µM
# [22] = measured here: combo with BGB at IC20, at 0.5 µM
# [23] = measured here: combo with cisplatin at IC20, at 0.5 µM
# [24] = measured here: inhibition with BGB combination, at 0.05 µM
# [25] = measured here: inhibition with cisplatin combination, at 0.05 µM
# [26] = BGB combination, concentration series, at 5 µM
# [27] = cisplatin combination, concentration series, at 5 µM
# [28] = measured here: combo with BGB IC20, at 0.5 µM
# [29] = measured here: combo with cisplatin IC20, at 0.5 µM
# Chain of NAD(+) hydrolase SARM1 (Homo sapiens) (Q6SZW1 whole entry, looked up, the tested form may be a part): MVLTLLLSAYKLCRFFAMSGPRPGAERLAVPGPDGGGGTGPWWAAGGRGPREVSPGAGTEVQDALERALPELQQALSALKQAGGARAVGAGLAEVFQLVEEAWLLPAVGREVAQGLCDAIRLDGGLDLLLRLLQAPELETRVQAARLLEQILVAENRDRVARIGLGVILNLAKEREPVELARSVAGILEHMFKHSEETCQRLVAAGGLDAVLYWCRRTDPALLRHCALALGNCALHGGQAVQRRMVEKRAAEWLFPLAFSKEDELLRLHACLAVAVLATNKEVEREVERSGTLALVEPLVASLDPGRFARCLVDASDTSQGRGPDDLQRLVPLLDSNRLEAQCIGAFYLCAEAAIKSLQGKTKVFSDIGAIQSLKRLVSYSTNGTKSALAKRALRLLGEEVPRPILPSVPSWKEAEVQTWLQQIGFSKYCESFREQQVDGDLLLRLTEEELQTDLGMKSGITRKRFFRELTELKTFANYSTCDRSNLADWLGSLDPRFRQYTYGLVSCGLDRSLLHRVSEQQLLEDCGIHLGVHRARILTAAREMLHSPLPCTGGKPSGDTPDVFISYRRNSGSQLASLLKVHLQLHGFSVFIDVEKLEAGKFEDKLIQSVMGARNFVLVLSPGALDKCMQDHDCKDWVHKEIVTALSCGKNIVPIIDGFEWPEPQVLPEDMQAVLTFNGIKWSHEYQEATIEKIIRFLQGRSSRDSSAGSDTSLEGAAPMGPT
# Chain of Mitogen-activated protein kinase 7 (Homo sapiens) (Q13164 whole entry, looked up, the tested form may be a part): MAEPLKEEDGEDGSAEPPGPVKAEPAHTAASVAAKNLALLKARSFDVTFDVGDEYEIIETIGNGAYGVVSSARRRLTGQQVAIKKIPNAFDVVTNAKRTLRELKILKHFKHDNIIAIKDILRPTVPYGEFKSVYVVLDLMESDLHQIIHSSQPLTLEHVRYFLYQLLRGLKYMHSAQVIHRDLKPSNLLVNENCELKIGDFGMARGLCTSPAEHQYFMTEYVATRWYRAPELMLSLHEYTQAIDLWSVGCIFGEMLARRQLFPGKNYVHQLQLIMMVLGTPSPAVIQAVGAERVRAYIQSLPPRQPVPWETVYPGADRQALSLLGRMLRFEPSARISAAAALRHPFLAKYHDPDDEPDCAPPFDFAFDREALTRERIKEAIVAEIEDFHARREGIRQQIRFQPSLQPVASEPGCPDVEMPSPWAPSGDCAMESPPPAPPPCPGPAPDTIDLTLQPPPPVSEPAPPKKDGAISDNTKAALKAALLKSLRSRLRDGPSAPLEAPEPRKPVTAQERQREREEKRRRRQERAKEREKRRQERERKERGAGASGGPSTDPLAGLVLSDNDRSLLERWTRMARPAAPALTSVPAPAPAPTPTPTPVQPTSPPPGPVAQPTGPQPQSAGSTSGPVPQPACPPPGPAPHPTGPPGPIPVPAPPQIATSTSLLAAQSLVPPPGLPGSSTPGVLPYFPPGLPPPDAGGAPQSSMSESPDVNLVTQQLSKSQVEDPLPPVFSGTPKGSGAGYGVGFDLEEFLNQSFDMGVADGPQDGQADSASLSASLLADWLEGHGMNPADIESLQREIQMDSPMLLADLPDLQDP
structure (smiles),measurement,setting,value
CC(C)(N)c1ccc(-c2nc3ccccc3nc2-c2ccccc2)cc1,liver cell % of control,[1],41.6% and 76.6% and 85.6%
same,parasite % of control,[1],0.22% (inactive) and 84.1% (inactive) and 92.8% (inactive)
COC(=O)C1=CO[C@@H](O)[C@@H]2C(CO)=CC[C@H]12,inhibition,[2],-3% (inactive)
same,fluorescence ratio (interference),[3],1 (inactive)
same,outcome,[4],inactive
same,z-score,[5],-0.175 (inactive)
NC[C@@H]1O[C@H](O[C@H]2[C@@H](O)[C@H](O[C@@H]3[C@@H](O)[C@H](N)C[C@H](N)[C@H]3O[C@H]3O[C@H](CN)[C@@H](O)[C@H](O)[C@H]3N)O[C@@H]2CO)[C@H](N)[C@@H](O)[C@@H]1O,parasite load remaining,[6],49.2% (inactive) and 45.9% (inactive)
same,viability,[6],48% and 104%
same,remaining NAD,[7],10 nM (inactive)
same,luciferase signal,[8],28 AU (inactive)
same,z-score,[5],0.135 (inactive)
C=CC(=O)Nc1cccc(Nc2nc(NC3CCC(N(C)C)CC3)nc3c2ncn3C(C)C)c1 (stereo not drawn),liver cell % of control,[1],43.6%
same,parasite % of control,[1],15.4% (inactive)
O=C(Nc1nc2ccccc2n1CCN1CCOCC1)c1cccc([N+](=O)[O-])c1,parasite load remaining,[6],33.2% (inactive)
same,viability,[6],151%
same,inhibition,[2],-2% (inactive)
same,fluorescence ratio (interference),[3],1.1 (inactive)
same,outcome,[4],inactive
same,z-score,[5],1.46 (inactive)
N#Cc1c(C2CCNCC2)cc(-c2c(O)cccc2OCC2CC2)nc1N,parasite load remaining,[6],29.7% (inactive)
same,viability,[6],88.8%
Nc1nc(N)c(N=O)c(OCC2CCCCC2)n1,inhibition,[2],-2% (inactive)
same,fluorescence ratio (interference),[3],0.9 (inactive)
same,outcome,[4],inactive
same,z-score,[5],1.21 (inactive)
COc1ccc(-c2c(-c3ccc(O)cc3O)n[nH]c2C)cc1,z-score,[5],-1.81 (inactive)
O=c1[nH]c(=O)n([C@H]2C[C@H](O)[C@@H](CO)O2)cc1/C=C/Br,period change,[9],-0.01 h (inactive)
same,inhibition,[2],-1% (inactive)
same,fluorescence ratio (interference),[3],1 (inactive)
COc1ccc(C(=O)CC2(O)C(=O)Nc3c(Cl)ccc(Cl)c32)cc1 (stereo not drawn),inhibition,[10]; at 0.5 µM,2.98% (inactive)
same,inhibition,[10]; [17],-32.3%
same,inhibition,[10]; [18],23.2%
same,inhibition,[10]; [19],27.4%
same,inhibition,[11]; at 0.5 µM,-4.98% (inactive)
same,inhibition,[11]; [20],4.02%
same,inhibition,[11]; [21],-4.5%
same,inhibition,[12]; at 0.5 µM,57.3% (inactive)
same,inhibition,[12]; [22],58.6%
same,inhibition,[12]; [23],55.7%
same,inhibition,[13]; at 0.5 µM,11.3% (inactive)
same,inhibition,[13]; [24],-8.43%
same,inhibition,[13]; [25],-6.45%
same,inhibition,[14]; at 0.5 µM,-4.47% (inactive)
same,inhibition,[14]; [18],-11.7%
same,inhibition,[14]; [19],-26.3%
same,inhibition,[15]; [26],47.8%
same,inhibition,[15]; at 0.5 µM,14.6% (inactive)
same,inhibition,[15]; [27],51.1%
same,inhibition,[16]; at 0.5 µM,9.33% (inactive)
same,inhibition,[16]; [28],10.9%
same,inhibition,[16]; [29],2.7%
Cc1cn([C@@H]2O[C@H](CO)[C@@H](O)[C@@H]2F)c(=O)[nH]c1=O,inhibition,[10]; at 0.5 µM,-24% (inactive)
same,inhibition,[10]; [17],-37.2%
same,inhibition,[10]; [18],-20.9%
same,inhibition,[10]; [19],-19%
same,inhibition,[11]; at 0.5 µM,-20.9% (inactive)
same,inhibition,[11]; [20],-6.05%
same,inhibition,[11]; [21],-15.6%
same,inhibition,[12]; at 0.5 µM,-11.4% (inactive)
same,inhibition,[12]; [22],-16%
same,inhibition,[12]; [23],-8.28%
same,inhibition,[13]; at 0.5 µM,-3.54% (inactive)
same,inhibition,[13]; [24],-7.92%
same,inhibition,[13]; [25],2.99%
same,inhibition,[14]; at 0.5 µM,-27.6% (inactive)
same,inhibition,[14]; [18],-30.2%
same,inhibition,[14]; [19],-44.4%
same,inhibition,[15]; [26],-5.53%
same,inhibition,[15]; at 0.5 µM,-5.97% (inactive)
same,inhibition,[15]; [27],11.6%
same,inhibition,[16]; at 0.5 µM,10.9% (inactive)
same,inhibition,[16]; [28],14.5%
same,inhibition,[16]; [29],15.4%
C[C@H](Cc1ccc(O)c(O)c1)[C@@H](C)Cc1ccc(O)c(O)c1,period change,[9],0.005 h (inactive)
same,inhibition,[2],-2% (inactive)
same,fluorescence ratio (interference),[3],1 (inactive)
same,outcome,[4],inactive
same,z-score,[5],-1.22 (inactive)
Cc1cc(Cl)ccc1OCCCC(=O)NO,outcome,[4],inactive
same,z-score,[5],0.555 (inactive)
O=C1NC(=O)/C(=C/c2ccc(-c3ccc(F)cc3O)o2)S1,parasite load remaining,[6],10.7% (active)
same,viability,[6],62.9%
same,inhibition,[2],0% (inactive)
same,fluorescence ratio (interference),[3],1 (inactive)
same,outcome,[4],inactive
same,z-score,[5],1.31 (inactive)
CN(C)C(=O)[C@H](O)[C@H](Cc1ccccc1)NC(=O)c1cc2cc(Cl)ccc2[nH]1,outcome,[4],inactive
same,z-score,[5],3.02 (active)
